# Several values for one entry are separate records, joined by “and”; a condition that tells them apart may be missing. Identical values can stand only once. Results filed as inconclusive are left out. A call without a number means that no potency is given here. Where a structure was tested more than once in an assay, its records may differ in their call. Activity calls are given as the source filed them. Unless noted, the call rests on the fitted dose curve; in most records, active means well fitted curve in the direction sought with a large enough effect in the repeat runs; inconclusive means weak or mixed curves; inactive means no such curve, though single readings can be large; an effect the other way counts as inactive or inconclusive.
# Key:
# [1] = target: Estrogen receptor (Homo sapiens) (UniProt P03372); experiment: qHTS assay to identify small molecule antagonists of the estrogen receptor alpha (ER-alpha) signaling pathway (AID 743069; active means well fitted curve in the direction sought with a large enough effect in the signal ratio in the repeat runs, not every such curve was filed as active; the % refers to the signal ratio)
# Sequence of Estrogen receptor (Homo sapiens) (P03372 whole entry, looked up): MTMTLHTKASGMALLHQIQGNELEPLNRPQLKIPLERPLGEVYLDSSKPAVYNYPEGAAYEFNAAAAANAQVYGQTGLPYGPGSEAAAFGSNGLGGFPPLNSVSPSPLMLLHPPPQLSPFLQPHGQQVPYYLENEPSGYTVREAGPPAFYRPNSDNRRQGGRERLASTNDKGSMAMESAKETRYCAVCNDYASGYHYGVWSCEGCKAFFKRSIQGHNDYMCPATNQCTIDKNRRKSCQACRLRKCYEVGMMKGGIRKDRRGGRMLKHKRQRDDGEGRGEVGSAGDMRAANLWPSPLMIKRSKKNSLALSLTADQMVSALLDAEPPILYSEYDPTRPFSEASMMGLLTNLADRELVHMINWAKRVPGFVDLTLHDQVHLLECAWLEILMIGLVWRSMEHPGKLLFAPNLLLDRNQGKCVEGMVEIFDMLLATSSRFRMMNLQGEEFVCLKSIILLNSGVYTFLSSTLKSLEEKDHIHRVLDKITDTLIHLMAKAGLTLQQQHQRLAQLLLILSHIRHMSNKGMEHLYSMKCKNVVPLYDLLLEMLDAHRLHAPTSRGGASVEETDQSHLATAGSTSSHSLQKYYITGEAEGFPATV
# Method in brief: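 ER-alpha-UAS-bla GripTite HEK293 line; 2% charcoal-stripped FBS overnight; plated, 4 hr 37C/5% CO2; cpd in DMSO + 17beta-estradiol, 18 hr 37C; LiveBLAzer B/G FRET substrate 2 hr RT; fluorescence intensity.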
# [2] = qHTS assay to identify small molecule antagonists of the estrogen receptor alpha (ER-alpha) signaling pathway - cell viability counter screen (AID 743074; calls by dose curve;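 further: HEK293 cells carrying ER-alpha-UAS-bla reporter stimulated with 17beta-estradiol; nearly all actives have a fitted effect of over 45% in size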; further: potency means the concentration at half of the fitted maximal effect)
# [3] = target: Estrogen receptor (Homo sapiens) (UniProt P03372); experiment: qHTS assay to identify small molecule agonists of the estrogen receptor alpha (ER-alpha) signaling pathway (AID 743075; calls by dose curve;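 further: HEK293 GripTite cells with ER-alpha and UAS-driven beta-lactamase reporter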)
# [4] = target: Estrogen receptor (Homo sapiens) (UniProt P03372); experiment: qHTS assay to identify small molecule agonists of the estrogen receptor alpha (ER-alpha) signaling pathway using the BG1 cell line (AID 743079); conditions: BG1Luc4E2 cells, ERE-luciferase agonist, 22 h; activation: at 70.3 µM (top of the series); further: nearly all actives have a fitted effect of over 20% in size; further: potency means the concentration at half of the fitted maximal effect
# [5] = qHTS assay to identify small molecule antagonists of the estrogen receptor alpha (ER-alpha) signaling pathway using the BG1 cell line (AID 743080; calls by dose curve;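 further: BG1 cells stimulated with 17beta-estradiol alongside compound; nearly all actives have a fitted effect of over 25% in size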); conditions: BG1Luc4E2 ERE-luciferase antagonist mode, luminescence; activity change, negative = inhibition: at 70.3 µM (top of the series)
# Method in brief: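 After 5 days in phenol-red-free 10% charcoal-stripped FBS medium, BG1-Luc-4E2 cells were seeded, left 24 h at 37 C, co-treated with compounds and 17beta-estradiol for 21.5 h, then assayed for viability and luciferase.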
# [6] = qHTS assay to identify small molecule antagonists of the estrogen receptor alpha (ER-alpha) signaling pathway using the BG1 cell line - cell viability counter screen (AID 743081);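 further: compound given together with 17beta-estradiol as the ER stimulus; nearly all actives have a fitted effect of over 45% in size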; further: potency means the concentration at half of the fitted maximal effect
# [7] = target: Aromatase (Homo sapiens) (UniProt P11511); experiment: qHTS assay to identify aromatase inhibitors (AID 743083); further: nearly all actives have a fitted effect of over 55% in size; further: potency means the concentration at half of the fitted maximal effect
# Sequence of Aromatase (Homo sapiens) (P11511 whole entry, looked up): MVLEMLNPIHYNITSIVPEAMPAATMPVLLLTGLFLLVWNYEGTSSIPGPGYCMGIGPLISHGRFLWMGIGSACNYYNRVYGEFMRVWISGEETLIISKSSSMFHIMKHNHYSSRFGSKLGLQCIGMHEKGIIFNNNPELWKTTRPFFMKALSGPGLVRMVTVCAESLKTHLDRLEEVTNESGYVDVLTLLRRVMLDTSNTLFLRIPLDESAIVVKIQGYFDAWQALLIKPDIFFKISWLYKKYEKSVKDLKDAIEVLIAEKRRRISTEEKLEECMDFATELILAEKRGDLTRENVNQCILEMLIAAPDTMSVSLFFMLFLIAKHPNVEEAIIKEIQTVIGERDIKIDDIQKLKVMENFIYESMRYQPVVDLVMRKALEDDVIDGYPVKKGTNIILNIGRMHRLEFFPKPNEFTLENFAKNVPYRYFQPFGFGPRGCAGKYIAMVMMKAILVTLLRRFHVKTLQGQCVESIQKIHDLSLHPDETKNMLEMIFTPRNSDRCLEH
# [8] = qHTS assay to identify aromatase inhibitors - cell viability counter screen (AID 743084);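 further: cells stimulated with testosterone during compound exposure; nearly all actives have a fitted effect of over 55% in size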; further: potency means the concentration at half of the fitted maximal effect
# [9] = target: Aryl hydrocarbon receptor (Homo sapiens) (UniProt P35869); experiment: qHTS assay to identify small molecule that activate the aryl hydrocarbon receptor (AhR) signaling pathway (AID 743085); further: nearly all actives have a fitted effect of over 15% in size; further: potency means the concentration at half of the fitted maximal effect;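 on activation: HG2L7.5c1 human HepG2 liver cells with stably integrated DRE-driven firefly reporter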
# Sequence of Aryl hydrocarbon receptor (Homo sapiens) (P35869 whole entry, looked up): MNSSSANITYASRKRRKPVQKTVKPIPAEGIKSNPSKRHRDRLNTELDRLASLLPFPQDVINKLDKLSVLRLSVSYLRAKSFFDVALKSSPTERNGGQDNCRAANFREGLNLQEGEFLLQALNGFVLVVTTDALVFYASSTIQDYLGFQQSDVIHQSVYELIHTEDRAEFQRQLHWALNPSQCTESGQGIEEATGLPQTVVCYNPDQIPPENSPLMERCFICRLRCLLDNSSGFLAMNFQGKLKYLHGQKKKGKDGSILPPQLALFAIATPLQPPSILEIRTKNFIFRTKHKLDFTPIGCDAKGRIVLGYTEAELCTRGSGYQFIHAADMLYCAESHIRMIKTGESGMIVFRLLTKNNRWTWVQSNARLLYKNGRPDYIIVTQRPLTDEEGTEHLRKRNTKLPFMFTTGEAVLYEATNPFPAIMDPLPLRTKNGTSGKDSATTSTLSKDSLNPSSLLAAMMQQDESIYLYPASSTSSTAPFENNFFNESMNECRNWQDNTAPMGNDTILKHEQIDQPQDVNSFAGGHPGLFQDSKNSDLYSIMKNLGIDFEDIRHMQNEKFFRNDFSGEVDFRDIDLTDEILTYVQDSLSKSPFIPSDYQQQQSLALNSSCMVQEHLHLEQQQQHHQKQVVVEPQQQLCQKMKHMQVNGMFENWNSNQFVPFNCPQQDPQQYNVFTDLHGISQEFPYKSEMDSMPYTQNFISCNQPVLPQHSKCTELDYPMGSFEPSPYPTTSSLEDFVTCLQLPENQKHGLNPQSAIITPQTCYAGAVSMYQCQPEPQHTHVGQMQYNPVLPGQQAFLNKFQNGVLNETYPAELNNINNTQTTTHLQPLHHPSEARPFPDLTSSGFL
# Method in brief: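 Luminescence (ONE-Glo) from a dioxin-responsive-element luciferase reporter in HG2L7.5c1 HepG2 cells after 24 hr compound exposure at 37C; viability measured by CellTiter-Fluor fluorescence beforehand.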
# [10] = qHTS assay to identify small molecule that activate the aryl hydrocarbon receptor (AhR) signaling pathway - cell viability counter screen (AID 743086); further: nearly all actives have a fitted effect of over 45% in size; further: potency means the concentration at half of the fitted maximal effect
# Method in brief: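 Cytotoxicity counter screen: CellTiter-Fluor signal (30 min, 37 C) in 4000 HepG2 cells/well carrying the DRE-luciferase reporter, following 24 h compound exposure at 37 C.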
# [11] = qHTS assay to identify small molecule antagonists of the peroxisome proliferator-activated receptor gamma (PPARg) signaling pathway - cell viability counter screen (AID 743194); further: nearly all actives have a fitted effect of over 55% in size; further: potency means the concentration at half of the fitted maximal effect
# Method in brief: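 Viability was measured as CellTiter-Glo luminescence in GeneBLAzer PPARg UAS-bla HEK293H cells. These cells had been exposed 17 h at 37 C to compounds together with rosiglitazone at 50 nM final, with the beta-lactamase readout taken in the same wells.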
# [12] = qHTS assay for small molecule agonists of the antioxidant response element (ARE) signaling pathway - cell viability counter screen (AID 743203; calls by dose curve; further: nearly all actives have a fitted effect of over 55% in size)
# Method in brief: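 Following 16 hrs of compound treatment at 37C, HepG2 cells with an ARE-controlled beta-lactamase gene were lysed with CellTiter-Glo. Luminescence was read after 30 min at room temperature.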
# [13] = qHTS assay for small molecule activators of the heat shock response signaling pathway - cell viability counter screen (AID 743209); further: nearly all actives have a fitted effect of over 50% in size; further: potency means the concentration at half of the fitted maximal effect
# Method in brief: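 Readout: CellTiter-Glo luminescence, 30 min at room temperature. System: HSE-bla HeLa cells, 1500/well, plated overnight. Treatment: compounds in DMSO, 5 h at 37 C.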
# [14] = qHTS assay for small molecule activators of the heat shock response signaling pathway (AID 743210; active means well fitted activation curve with a large enough effect in the signal ratio in the repeat runs, with a control signal flat, not every such curve was filed as active; the % refers to the signal ratio;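 further: HeLa cells with beta-lactamase reporter driven by heat shock elements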)
# Method in brief: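 HeLa HSE-bla cells, overnight plating; cpd in DMSO 5 h, 37 C; LiveBLAzer B/G FRET substrate 2.5 h RT; fluorescence intensity read.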
# [15] = qHTS assay to identify small molecule agonists of the peroxisome proliferator-activated receptor delta (PPARd) signaling pathway - cell viability counter screen (AID 743211); further: nearly all actives have a fitted effect of over 55% in size; further: potency means the concentration at half of the fitted maximal effect
# Method in brief: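 Viability was measured as CellTiter-Glo luminescence (30 min, room temperature) in the same wells as the beta-lactamase readout. GeneBLAzer PPARd UAS-bla HEK293H cells received compound after 5 h plating and were incubated 17 h at 37 C.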
# [16] = target: Peroxisome proliferator-activated receptor gamma (Homo sapiens) (UniProt P37231); experiment: qHTS assay to identify small molecule agonists of the peroxisome proliferator-activated receptor gamma (PPARg) signaling pathway (AID 743094; active means well fitted activation curve with a large enough effect in the signal ratio in the repeat runs, not every such curve was filed as active; the % refers to the signal ratio)
# Sequence of Peroxisome proliferator-activated receptor gamma (Homo sapiens) (P37231 whole entry, looked up): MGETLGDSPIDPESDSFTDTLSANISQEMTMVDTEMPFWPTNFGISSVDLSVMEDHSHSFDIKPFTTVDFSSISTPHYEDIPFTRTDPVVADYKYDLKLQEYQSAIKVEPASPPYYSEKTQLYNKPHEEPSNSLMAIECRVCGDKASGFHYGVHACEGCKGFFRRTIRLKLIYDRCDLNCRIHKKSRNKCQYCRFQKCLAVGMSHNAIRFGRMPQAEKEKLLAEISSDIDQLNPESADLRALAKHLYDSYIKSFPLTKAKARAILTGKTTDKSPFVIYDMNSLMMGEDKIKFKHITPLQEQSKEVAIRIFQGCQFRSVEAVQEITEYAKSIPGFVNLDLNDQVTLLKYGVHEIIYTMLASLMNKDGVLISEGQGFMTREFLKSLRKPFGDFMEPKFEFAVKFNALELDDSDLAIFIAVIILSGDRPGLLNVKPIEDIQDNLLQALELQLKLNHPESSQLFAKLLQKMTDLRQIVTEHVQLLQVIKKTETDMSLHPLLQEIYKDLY
# Method in brief: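 Compounds dissolved in DMSO were added to PPARg UAS-bla HEK293H cells for 17 h at 37C, and reporter expression was quantified by fluorescence intensity after 1 h with LiveBLAzer B/G FRET substrate.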
# [17] = target: Peroxisome proliferator-activated receptor gamma (Homo sapiens) (UniProt P37231); experiment: qHTS assay to identify small molecule antagonists of the peroxisome proliferator-activated receptor gamma (PPARg) signaling pathway (AID 743191; calls by dose curve; further: nearly all actives have a fitted effect of over 30% in size)
# Method in brief: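 Beta-lactamase reporter under UAS control in HEK293H PPARg-bla cells; compound treatment 17 h at 37C. Read-out: fluorescence intensity after 1 h room-temperature incubation with LiveBLAzer B/G FRET substrate.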
# [18] = qHTS assay for small molecule agonists of the antioxidant response element (ARE) signaling pathway (AID 743202; active means well fitted activation curve with a large enough effect in the signal ratio in the repeat runs, not every such curve was filed as active; the % refers to the signal ratio; further: potency means the concentration at half of the fitted maximal effect)
# Method in brief: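 Quantitative high-throughput format in HepG2 cells bearing an integrated ARE-beta-lactamase reporter. Compound exposure lasted 16 h at 37 C, and fluorescence was read 2 h after adding LiveBLAzer B/G substrate at room temperature.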
# [19] = system: thyroid hormone receptor (rat, GH3 cells); experiment: qHTS assay to identify small molecule agonists of the thyroid receptor (TR) signaling pathway (AID 743066; calls by dose curve; further: potency means the concentration at half of the fitted maximal effect)
smiles,measurement,setting,value
CO[C@H]1C=CO[C@@]2(C)Oc3c(C)c(O)c4c(O)c(cc(O)c4c3C2=O)NC(=O)/C(C)=C\C=C/[C@H](C)[C@H](O)[C@@H](C)[C@@H](O)[C@@H](C)[C@H](OC(C)=O)[C@@H]1C,Potency,[1],inactive
same,Potency,[2],inactive
same,Potency,[3],inactive
same,Potency,[4],inactive
same,Potency,[5],inactive
same,Potency,[6],inactive and 34.6 µM (active)
same,Potency,[7],inactive and 21.8 µM (active)
same,Potency,[8],inactive and 13.8 µM (active)
same,Potency,[9],inactive
same,Potency,[10],inactive
same,Potency,[11],inactive
same,Potency,[12],inactive
same,Potency,[13],inactive
same,Potency,[14],inactive
same,Potency,[15],inactive
CCC1(c2cnc[nH]2)Cc2ccccc2C1,Potency,[11],inactive
same,Potency,[12],inactive
same,Potency,[13],inactive
same,Potency,[15],inactive
C=CC(C)(CCC=C(C)C)OC(=O)/C=C/c1ccccc1 (centres undefined),Potency,[1],inactive
same,Potency,[2],inactive
same,Potency,[3],inactive
same,Potency,[4],61.1 µM (active)
same,Potency,[5],inactive
same,Potency,[6],inactive
same,Potency,[7],inactive
same,Potency,[9],inactive
same,Potency,[10],inactive
same,Potency,[16],inactive
same,Potency,[11],inactive
same,Potency,[12],inactive
same,Potency,[15],inactive
CCN(CC)c1ccc(N)cc1,Potency,[6],70.5 µM (active)
same,Potency,[7],28.1 µM (active)
same,Potency,[8],31.5 µM (active)
same,Potency,[9],25 µM (active)
same,Potency,[10],56 µM (active)
same,Potency,[16],inactive
same,Potency,[17],inactive
same,Potency,[11],inactive
same,Potency,[18],12.5 µM (active)
same,Potency,[15],44.8 µM (active)
Clc1ccc(C(c2ccccc2Cl)C(Cl)Cl)cc1 (centres undefined),Potency,[19],inactive
same,Potency,[2],inactive
same,Potency,[6],inactive
same,Potency,[7],inactive
same,Potency,[8],inactive
same,Potency,[9],inactive
same,Potency,[10],inactive
same,Potency,[17],inactive
same,Potency,[11],54.9 µM (active)
same,Potency,[12],inactive
same,Potency,[13],inactive
same,Potency,[15],49 µM (active)
C[C@]12CC[C@H]3C(=CCc4cc(O)ccc43)[C@@H]1CCC2=O,Potency,[19],1.54 µM (active)
same,Potency,[2],inactive
same,activation,[4],38% (active)
same,Potency,[6],inactive
same,Potency,[7],inactive
same,Potency,[8],inactive
same,Potency,[10],inactive
same,Potency,[11],inactive
same,Potency,[12],inactive
same,Potency,[14],inactive
same,Potency,[15],inactive
CC1CCCCN1CCCOC(=O)c1ccc(OC2CCCCC2)cc1 (centres undefined),Potency,[12],inactive
same,Potency,[13],inactive
same,Potency,[14],inactive
CCCCC(CC)COC(=O)c1ccc(O)cc1 (centres undefined),Potency,[19],inactive
same,Potency,[2],54.7 µM (active)
same,Potency,[6],inactive
same,Potency,[7],15.3 µM (active) and 19.3 µM (active)
same,Potency,[8],27.2 µM (active)
same,Potency,[9],inactive
same,Potency,[10],inactive
same,Potency,[11],48.8 µM (active)
same,Potency,[12],inactive
same,Potency,[13],24.5 µM (active)
same,Potency,[15],38.8 µM (active)

# — PubChem BioAssay (Tox21)
